Source: PubChem BioAssay AID651599 (National Center for Advancing Translational Sciences (NCATS), 2012)
Inconclusive results are not listed. Calls of active or inactive are those of the source. The call rests on the fitted dose curve; in most records, active means well fitted inhibition curve with a large enough effect; inconclusive means small, poorly fitted or top-dose-only effect; inactive means no such curve, though single readings can be large or run the other way.

These compounds were tested against Tumor susceptibility gene 101 protein (Homo sapiens) (UniProt Q99816) (assay: qHTS Assay for Iinhibitors of HIV-1 Budding by Blocking the Interaction of PTAP/TSG101: Hit Validation in TR assay). Conditions: Tsg101 binding domain + Texas Red-labeled PTAP peptide, fluorescence polarization, 20 min; series mostly up to 57.5 µM; activity change, negative = inhibition: at the top concentration.
Chain of Tumor susceptibility gene 101 protein (Homo sapiens) (Q99816 whole entry, looked up, the tested form may be a part): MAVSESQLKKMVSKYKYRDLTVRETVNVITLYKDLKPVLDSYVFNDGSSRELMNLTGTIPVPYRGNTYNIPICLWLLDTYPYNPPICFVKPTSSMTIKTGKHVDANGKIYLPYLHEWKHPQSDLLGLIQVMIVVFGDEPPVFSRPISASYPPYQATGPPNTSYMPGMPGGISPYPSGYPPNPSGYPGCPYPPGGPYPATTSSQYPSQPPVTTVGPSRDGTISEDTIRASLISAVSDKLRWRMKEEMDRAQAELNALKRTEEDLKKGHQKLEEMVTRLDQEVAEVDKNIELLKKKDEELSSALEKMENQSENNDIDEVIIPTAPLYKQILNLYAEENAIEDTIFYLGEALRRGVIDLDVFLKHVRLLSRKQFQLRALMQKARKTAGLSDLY
Text: Stages of the HIV-1 replication cycle, specifically virus assembly and release, provide underexploited targets for the development of novel antiviral inhibitors. The late stages of HIV-1 replication are mediated by the Gag precursor protein, Pr55Gag. Expression of Pr55Gag is both necessary and sufficient for the production of virus-like particles from Gag-expressing cells. The Gag protein hijacks key host proteins involved in endocytic machinery of the host cell to promote endosomal processing and viral budding. The budding process requires a direct interaction between a […] (PTAP) motif in the p6 domain of Gag and the cellular endosomal sorting protein known as Tsg101. In this way, the Gag PTAP motif promotes the host cells to recruit viral particles to the plasma membrane where the new viral particles are released, effectively turning the host cells into viral factories. A fluorescence anisotropy assay has been developed to quantitatively measure the PTAP-Tsg101 interaction which can be used to screen for inhibitors of this interaction.
This hit validation assay is similar to the primary assay but uses the Texas Red label instead of FITC.
NIH Molecular Libraries Probe Production Network [MLPCN]
NIH Chemical Genomics Center [NCGC]
PI Name: Dr. Eric Freed, NCI
Two uL of the Tsg101 binding domain in buffer (10 mM HEPES pH 7.5; 0.15 M NaCl, 0.01% Tween 20; 3 mM EDTA;0.1 mM TCEP) was dispensed into Greiner black MB 1536-well plates (final concentration 10 uM). Then, 23 nL of compounds or DMSO were delivered to each well using a pin tool. Finally, 2 uL of a TR-labeled peptide containing the PTAP motif (1) in the same buffer was dispensed (50 nM final concentration) and the binding was allowed to proceed for 20 min. at r.t. Fluorescent polarization was determined using TR excitation and polarized emission filters on a Perkin Elmer Viewlux.
Keywords: Tsg101, PTAP, Gag, HIV, fluorescent polarization, MLSMR, MLPCN, NIH Roadmap, qHTS, NCGC
On the % scale 0 is the no-effect control and ±100 the full control effect; potency means the concentration at half of the fitted maximal effect.

Row | Structure (SMILES) | activity change, negative = inhibition | Potency
1 | CCN(CC)C(=O)Cn1cc(C=C2C(=O)N(C)C(=O)N(C)C2=O)c2ccccc21 | -8.32% (inactive) | –
2 | N#CCN1CCN(c2ccc(C(F)(F)F)cc2)CC1 | -12.3% (inactive) | –
3 | O=C1NC(=O)N(c2ccc(F)cc2)C(=O)/C1=C/c1ccc2c(c1)CCCN2Cc1ccccc1 | 2.12% (inactive) | –
4 | COc1ccc(N2C(=O)NC(=O)/C(=C\c3cn(C)c4ccccc34)C2=O)cc1 | -82.3% (inactive) | –
5 | Nc1cc2nc3ccccc3nc2cc1N | -20.2% (inactive) | –
6 | C#CCN1C(=O)S/C(=C\c2ccc(N3CCOCC3)cc2C)C1=O | -9.29% (inactive) | –
7 | CC(C)C[C@H]1C(=O)N2CCC[C@H]2[C@]2(O)O[C@](NC(=O)[C@@H]3C=C4c5cccc6[nH]cc(c56)C[C@H]4N(C)C3)(C(C)C)C(=O)N12 | 23.6% (inactive) | –
8 | CC1=NCCc2c1[nH]c1cc(O)ccc21 | 14.7% (inactive) | –
9 | O=c1cc(C(F)(F)F)c2cc3c4c(c2o1)CCCN4CCC3 | 12.3% (inactive) | –
10 | CN1CC=C2C(C#N)=C(N)C(C#N)(C#N)C(c3ccncc3)C2C1 (stereo unspecified) | -13.5% (inactive) | –
11 | O=[N+]([O-])c1ccc(NCc2ccccc2)c2nonc12 | -2.23% (inactive) | –
12 | N#CC(C#N)=Cc1ccc(-c2ccccc2F)o1 | -14.9% (inactive) | –
13 | CCOC(=O)C1CCCN(c2ccc([N+](=O)[O-])c3nonc23)C1 (stereo unspecified) | -2.58% (inactive) | –
14 | CC1=C[C@@H]2c3cccc4[nH]cc(c34)C[C@H]2N(C)C1 | -10.5% (inactive) | –
15 | CN1CCN(c2ccc([N+](=O)[O-])c3no[n+]([O-])c23)CC1 | -24.5% (inactive) | –
16 | Nc1ccc2ccc3cccc[n+]3c2c1 | – | 16.3 µM (active)
17 | CN1/C(=C\C=C2C(=O)NC(=S)NC2=O)C(C)(C)c2ccccc21 | 17% (inactive) | –
18 | Nc1ccc2nonc2c1[N+](=O)[O-] | -5.71% (inactive) | –
19 | CC(C)C[C@H]1C(=O)N2CCCC2[C@]2(O)O[C@](NC(=O)[C@@H]3C=C4c5cccc6[nH]cc(c56)CC4N(C)C3)(C(C)C)C(=O)N12 (stereo partly specified) | 11.2% (inactive) | –
20 | C=CCN1CCC2(C)c3cc(O)ccc3CC1C2C (stereo unspecified) | -6.86% (inactive) | –
21 | CCOC(=O)c1c(/N=C/c2c(O)n(-c3ccccc3F)c(=S)[nH]c2=O)sc2c1CCCC2 | -9.37% (inactive) | –
22 | CN1Cc2c(c(C#N)c(N)n(C)c2=S)CC1(C)C | 24.8% (inactive) | –
23 | Cc1cc(N2CCCC2)ccc1C=C(C#N)C#N | 61.5% (inactive) | –
24 | CCOC(=O)[C@]1(C#N)[C@@H]2C=CC(C(C)=O)=CN2[C@@H](C(N)=O)[C@@H]1c1ccsc1 | 54.4% (inactive) | –
25 | CCN(CC)c1ccc(N=Cc2c(O)n(-c3ccc(OC)cc3)c(=O)[nH]c2=O)cc1 | 2.78% (inactive) | –
26 | COc1cccc2c1C(=O)c1c(O)c3c(c(O)c1C2=O)CC(O)(C(C)=NO)CC3OC1CC(N)C(O)C(C)O1 (stereo unspecified) | -4.88% (inactive) | –
